Artemis endo inh – Artemis endonuclease inhibitors, primary screen, biochemical, fluorescence intensity, FAM/BHQ-1 hairpin substrate; Protein artemis (Homo sapiens), Q96SD1; recombinant Artemis, quenched FAM hairpin cleavage fluorescence; inhibition, % at 10 µM; 30,000 compounds, 0.78% hits; AID 686954, 2013;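 active means at 10 µM dose, at least 30% inhibition, measured as corrected fluorescence normalized to stimulator and neutral control wells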
Target sequence (Q96SD1 whole entry, looked up): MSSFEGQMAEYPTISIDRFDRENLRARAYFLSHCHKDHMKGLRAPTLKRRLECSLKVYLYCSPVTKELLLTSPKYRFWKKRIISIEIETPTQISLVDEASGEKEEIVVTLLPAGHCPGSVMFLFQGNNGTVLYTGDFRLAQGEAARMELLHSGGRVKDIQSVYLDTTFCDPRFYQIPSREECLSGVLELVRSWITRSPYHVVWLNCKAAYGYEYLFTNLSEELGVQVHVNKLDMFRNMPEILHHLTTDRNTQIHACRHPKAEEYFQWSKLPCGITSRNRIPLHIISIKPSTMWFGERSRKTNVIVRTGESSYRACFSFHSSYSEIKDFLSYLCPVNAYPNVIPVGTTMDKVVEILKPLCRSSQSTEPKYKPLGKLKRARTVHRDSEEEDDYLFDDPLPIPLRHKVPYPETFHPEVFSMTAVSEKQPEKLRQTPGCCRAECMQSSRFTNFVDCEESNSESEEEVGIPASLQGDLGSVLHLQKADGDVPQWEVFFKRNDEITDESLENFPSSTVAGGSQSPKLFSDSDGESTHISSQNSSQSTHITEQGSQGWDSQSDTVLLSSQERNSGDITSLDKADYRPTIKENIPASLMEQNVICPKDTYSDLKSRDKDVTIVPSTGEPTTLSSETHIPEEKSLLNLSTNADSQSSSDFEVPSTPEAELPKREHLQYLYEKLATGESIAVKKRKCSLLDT
Numbers stand for hits; 0 = inactive. This excerpt belongs to a sample that is enriched for hits.

SMILES	Artemis endo inh
COCC(=O)N(C)c1nnc(-c2cnc(C)cn2)s1	0
Cc1cc(-c2nnc3sc(-c4ccc(Cl)cc4Cl)nn23)n[nH]1	0
O=C(O)CC(C(=O)O)N1C(=O)/C(=C/c2ccc(-c3nc4ccccc4s3)o2)SC1=S (stereo not given)	64
CN=C1CC(C)(C)CC(=O)/C1=C(/O)CCC(=O)NC	0
O=C(COC(=O)c1ccc(Br)o1)Nc1cccc(S(=O)(=O)N2CCCCCC2)c1	0
O=[N+]([O-])c1ccccc1/C=C/C=N/n1c(-c2ccc(Cl)cc2)n[nH]c1=S	30.5
Nc1[nH]n2c(=O)c3c(nc2c1N=Nc1ccc(Cl)cc1)CCCC3	30.4
Cc1cccc(OCC(=O)O/N=C(\N)Cc2ccc(Cl)cc2)c1	0
COc1ccc(/C=N\NC(=O)C2C(=O)NCC2c2ccccc2)cc1O (stereo not given)	0
O=c1ccc2cc3c([nH]c4ccc(Br)cc43)oc-2c1O	80.9
COc1ccc(N=CC2=C(O)c3ccccc3C2=O)cc1	0
CCOc1cc(N2CCOCC2)c(OCC)cc1NC(=O)COC(=O)CCc1c[nH]c2ccccc12	0
CCOC(=O)C1CCN(S(=O)(=O)c2c(C)n[nH]c2C)CC1	0
O=C(Cc1ncc(C(F)(F)F)cc1Cl)Nc1ccc(F)cc1	0
COc1ccc(CCn2c(C)c(C(C)=O)c3cc(OC(=O)c4ccco4)ccc32)cc1OC	0
O=S(=O)(c1ccc(Oc2ccc(Br)cc2)cc1)N1CCOCC1	0
CCCCCCn1cnc2c(c1=O)c1nc3ccccc3nc1n2Cc1cccs1	0
O=C(c1cccc(C(F)(F)F)c1)N1CCOC12CCN(c1ncc(C(F)(F)F)cc1Cl)CC2	0
O=c1c(Cc2ccc(F)cc2)c(O)ccn1Cc1ccc(Cl)cc1Cl	0
C=CCOC(=O)C(C#N)c1nc2ccccc2nc1N1CCN(c2ccccc2OC)CC1 (stereo not given)	0
Cc1ccc(C(=O)Nc2ccc3cn[nH]c3c2)cc1S(=O)(=O)N1CCCCC1	0
O=C(CSc1nnc(-c2ccccc2)o1)OCc1ccccc1	0
CCOC(=O)C1=C(O)/C(=C\c2ccc(CNC(=O)C(=O)Nc3ccccc3)o2)N=C1C	0
O=C(Nc1cccc2nsnc12)c1ccc(F)cc1	0
Cc1nc2ccccc2nc1N1CCOCC1	0
SMILES	Artemis endo inh
C=CCn1c(COc2ccccc2)nnc1SC(C)C(=O)N/N=C/c1cc(Cl)ccc1O (stereo not given)	0
Cc1[nH]n2c(=O)cc(C(C)(C)C)nc2c1-c1ccccc1	0
O=S(=O)(Nc1nc2ccccc2nc1NCc1ccco1)c1ccc(Cl)cc1	0
O=C(Cc1ccc(Cl)cc1)NCC(=O)N1CCCC1	0
CCCCCCn1cnc2c(c1=O)c1nc3ccccc3nc1n2/N=C/c1ccco1	32
COc1ccc(NC(=O)CSc2nc(C)cc(C)n2)cc1	0
O=C1C(C=Nc2ccccc2)=C(O)c2ccccc21	0
Cc1c(Cl)c([N+](=O)[O-])nn1CC(=O)NC(C)C1CC2CCC1C2 (stereo not given)	0
COc1ccccc1C(=O)OCc1c(F)cccc1Cl	0
Clc1ccc(-c2cn3nc4c(nc3n2)CCCC4)cc1	37.1
CC(N1CCOC1=O)S(=O)(=O)c1ccccc1 (stereo not given)	0
CSc1nc(N(CCO)CCO)c2sc3nc(-c4ccco4)c4c(c3c2n1)CCC4	46
CCCCn1c2nc3ccccc3nc2c2c(=O)n(CCC)cnc21	0
COc1ccc([N+](=O)[O-])cc1NC(=S)NC(NC(=O)C(c1ccccc1)c1ccccc1)C(Cl)(Cl)Cl (stereo not given)	0
CC(=O)N(/N=C1\Sc2ccccc2C1=O)c1cccc(C)c1	36.0
CC1(C)Oc2nc3ccccc3n2/C1=C\C#N	0
Cc1[nH]n2c(=O)cc(-c3ccc([N+](=O)[O-])cc3)nc2c1-c1ccccc1	31.9
CC(C)Oc1snc(Cl)c1C(N)=O	0
O=C(Nc1ccccc1-c1ccccc1)c1ccc(NC(=O)c2ccco2)cc1	0
O=C1C(Nc2ccccc2)=C(N2CCCCC2)C(=O)c2ccccc21	39
O=C(CSc1ncn[nH]1)Nc1ccc(S(=O)(=O)N2CCCC2)cc1	0
c1ccc2c(SCc3cn4cccnc4n3)ncnc2c1	0
O=c1c(O)c(-c2ccc3c(c2)OCO3)oc2ccccc12	0
N#Cc1c(-c2ccccc2)c(-c2ccccc2)nn(CC(=O)NNC(=O)Nc2ccc(Cl)c(Cl)c2)c1=O	30.1
NS(=O)(=O)c1cccnc1Nc1c(Cl)cccc1Cl	0
SMILES	Artemis endo inh
COc1ccc(NC(=O)c2ccco2)cc1NC(=O)c1c(F)c(F)c(OC)c(F)c1F	0
CCCn1c2ccccc2c2nnc(SC(CC)C(=O)Nc3cc(C)on3)nc21 (stereo not given)	0
Cc1ccc(C2CC(c3ccccc3)=NN2C(=S)Nc2ccccc2)o1 (stereo not given)	0
N#Cc1c(-c2ccccc2)nc2n(-c3ccccc3)nc(C(=O)Nc3ccccc3)n2c1=O	0
CCOC(=O)C1CCCN(c2cc(C)nc3cc(-c4ccc(Cl)cc4)nn23)C1 (stereo not given)	0
COc1cccc(/C=N/NC(=O)c2c(-c3ccccc3)noc2C)c1O	0
COC(=O)/C=C/C(=O)Nc1cccnc1	35
O=C(Nc1cccc2nsnc12)c1ccc(-c2cccc(Cl)c2)o1	46.1
Cc1ccc(C(=O)NCC(=O)OCC(=O)c2c(N)n(C)c(=O)n(C)c2=O)s1	0
Cn1cccc1/C=N/n1c(-c2ccccc2)n[nH]c1=S	0
Oc1ccc2ccccc2c1C=NC12CN3CCN(CN(C3)C1)C2	40.9
CCOc1ccc2nc(SCC(=O)Nc3cc4c(cc3C(C)=O)OCO4)[nH]c2c1	0
CCc1nnc(NC(=O)CCC(=O)N2CCN(CCOc3ccc(C)cc3)CC2)s1	0
COc1ccc(/C=C2\N=C(SC)SC2=O)cc1OC	0
Cc1noc(C)c1C(=O)Nc1ccc(F)cc1F	0
CCOc1ccc(-c2nnn(CC#N)n2)cc1OC	0
Cc1[nH]n2c(=O)c3c(nc2c1-c1ccc(Cl)cc1)CCC3	0
Cc1ccc(C(=O)c2ccccc2C(=O)O)s1	0
COc1ccc(C(=O)CSc2nnc(-c3ccccc3)o2)cc1	0
O=c1c2ccccc2nc(SCc2cn3ccsc3n2)n1-c1ccc(F)cc1	0
Cc1ccc(-c2cc(C(=O)NCCCn3ccnc3)c3cc(Br)ccc3n2)o1	31
CCC(=O)N(C)/C=C1\Sc2ccccc2C1=O	0
O=C(Nc1ccccc1)Nc1ccc(S(=O)(=O)N2CCCCC2)cc1	0
Cc1ccc(NC(=O)/C(C#N)=C/c2ccc(C)s2)c(C)c1	0
CCOc1ccc(C=O)cc1CN1CCCCC1	0
SMILES	Artemis endo inh
O=c1cc(-c2ccccc2)nc2nc(COc3ccccc3)[nH]n12	0
CCOc1ccc(C(O)C(CN2CCOCC2)c2ccccc2)cc1 (stereo not given)	0
CCO/C(C)=N/n1c2nc3ccccc3nc2c2c(=O)n(C3CCCC3)c(C)nc21	0
Cc1cccc(-n2cnc3c(c2=O)c2nc4ccccc4nc2n3Cc2ccco2)c1	0
Cc1[nH]c2ccc(Br)cc2c(=O)c1CN1CCOCC1	0
Cc1noc(C)c1CSc1nc2ccccc2c(=O)n1-c1ccccc1	0
COc1cccc(-c2nnc(SCC(=O)N3CCOCC3)o2)c1	0
CC(=O)c1cc(F)c(N2CCN(C(=O)COc3ccccc3F)CC2)cc1C	0
O=c1c2c(-c3ccco3)csc2nc(SCc2cn3cccnc3n2)n1-c1ccccc1	31
CC(C)c1nc2sc3c(SCC(=O)NCc4ccco4)ncnc3c2c2c1CCC2	0
Oc1c(Br)cc(Br)cc1/C=N/c1nc2c(s1)CCCC2	0

Bioassay records: PubChem, Sanford-Burnham Center for Chemical Genomics
